Assay results reported in PubChem BioAssay (NCI).
Compounds without any hit were thinned out: in the full panel of roughly 83,000, 20% have a hit.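 Step 1: grow cells in 96-well plates. Step 2: add test compound at a single concentration. Step 3: incubate 48 h. Step 4: record percent growth.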 Calls of active or inactive are those of the source. The calls were made as follows: active = growth percent below 10; inactive = the rest.

System: HS 578T breast
Test: NCI-60 one-dose screen, 48 h (100 = growth as untreated, 0 = no growth, -100 = all killed)
Conditions: 10 µM unless noted

SMILES	growth
Cc1ccc(C2=NN(c3ccc(S(N)(=O)=O)cc3)C(c3cn(-c4ccccc4)nc3-c3ccccc3)C2)cc1 (stereo unspecified)	96.6% (inactive)
CCN1C(=O)N(CC)C2C1NN=c1s/c(=C\c3cccc(F)c3)c(=O)n12 (stereo unspecified)	17.9% (inactive)
O=c1[nH]c(-c2cn(-c3ccc(Cl)cc3)nn2)nc2ccccc12	37% (inactive)
C=CCN=C1NC(=O)/C(=C/c2cc(C(C)(C)C)c(O)c(C(C)(C)C)c2)S1	76.9% (inactive)
O=c1[nH]c(CN2CCN(c3ccccc3F)CC2)nc2sc3c(c12)CCC3	121% (inactive)
COc1ncc(-c2ccc3ncnc(Nc4cccc(Cl)c4)c3c2)cc1NS(=O)(=O)C1CC1	13.6% (inactive)
Nc1nc(Cl)c2c(ncn2Cc2ccc(CCl)cc2)n1	94.1% (inactive)
O=S(=O)(NCCCNc1cc(-c2cn(-c3ccccc3)nc2-c2cccc(O)c2)ccn1)c1cccc2ccccc12	15.6% (inactive)
CC1CCN(C(=O)CSc2nc3sc4c(c3c(=O)[nH]2)CCCC4)CC1	113% (inactive)
Cc1cc(Nc2nc(C(=O)Nc3ccccc3)nc3ccccc23)n[nH]1	73.2% (inactive)
O=[N+]([O-])c1cc(S(=O)(=O)OCC2CO2)ccc1Cl (stereo unspecified)	101% (inactive)
N#CC1=C(N)n2nc(-c3ccncc3)nc2NC1c1cccc2ccccc12 (stereo unspecified)	80.5% (inactive)
O=C1NC(Cc2c[nH]c3ccccc23)C(=O)N1Cc1ccc(Cl)cc1 (stereo unspecified)	108% (inactive)
CSc1ccccc1C#C/C=C\C#Cc1ccccc1N1CCCC1=O	98% (inactive)
CC(C)CCN(CCCNc1c2c(nc3ccccc13)CCCC2)CCC(C)C	87.6% (inactive)
O=C(CC(O)c1ccncc1)c1ccccc1 (stereo unspecified)	-21.8% (active)
Nc1c(C(=O)Nc2cccc([N+](=O)[O-])c2)sc2nc3c(cc12)C(O)CCC3 (stereo unspecified)	71.8% (inactive)
CCN(CC)CCSc1c2ccc(Cl)cc2nc2ccc(OC)cc12	108% (inactive)
CNC(=O)Cc1nc(-c2cccc(NS(=O)(=O)c3c(F)cccc3F)c2F)c(-c2ccnc(Nc3ccccc3)n2)s1	64.5% (inactive)

SMILES	growth
CC(=O)Nc1ccc(S(=O)(=O)N2C(=O)CCC2C(=O)Nc2ccccc2)cc1 (stereo unspecified)	63.1% (inactive)
Nc1cccc2c1CN(C1CCC(=O)NC1=O)C2=O (stereo unspecified)	112% (inactive)
C=CC(=O)N[C@H](/C=C/C(=O)OCC)Cc1ccc(-c2cc(Cl)cc(Cl)c2)cc1	94.8% (inactive)
CCOC(=O)CC(C#N)(CC(=O)OCC)C(=O)OCC	117% (inactive)
CCN(CC)CCCNc1nc(C)cc(Nc2ccc3nc(C)cc(N)c3c2)n1	109% (inactive)
O=c1cc(C2NCCc3c2[nH]c2ccccc32)c2c(ccc3ccccc32)o1 (stereo unspecified)	55.9% (inactive)
Nc1nc(N)c2nc(CNc3ccc(C(=O)CC(CCC(=O)O)C(=O)O)cc3)cnc2n1 (stereo unspecified)	82.4% (inactive)
O=C1Nc2cc(Cl)ccc2/C1=C/c1ccc(N2CCOCC2)s1	129% (inactive)
O=S(=O)(NCCCNc1nccc(-c2c(-c3ccccc3)nc3sccn23)n1)c1ccc(F)cc1	72% (inactive)
O=Nc1c(-c2c(O)[nH]c3ccc([N+](=O)[O-])cc23)[nH]c2ccc(O)cc12	1.21% (active)
CC/C=C\C[C@H](O)C/C=C1/C(=O)C(Cl)=C[C@@H]1C/C=C\CCCC(=O)OC	35.2% (inactive)
CCOC(=O)CC/C(C)=N\Nc1ccc([N+](=O)[O-])cc1	88.6% (inactive)
CC(C)N(Cc1ccc(CN(C(=O)CCl)C(C)C)cc1)C(=O)CCl	59.3% (inactive)
COc1cc(CCn2nnc3c(NCCCCO)ncnc32)cc(OC)c1	101% (inactive)
CCN1C(=O)N(CC)C2Nn3c(s/c(=C\c4cccc(F)c4)c3=O)=NC21 (stereo unspecified)	75.5% (inactive)
O=C1c2ccccc2C(=O)c2c1oc1oc3c(c(=O)c21)c(=O)n(-c1ccccc1)c1ccccc31	90.5% (inactive)
Cc1c(C2=NNC(c3ccc4c(c3)OCO4)C2)[n+]([O-])c2ccccc2[n+]1[O-] (stereo unspecified)	94.3% (inactive)
c1ccc(CCn2nnc3c(Nc4ccc(N5CCOCC5)cc4)ncnc32)cc1	97.3% (inactive)
COc1ccc(C2SCC(=O)N2NC(=O)c2ccc(NC(=O)c3ccccn3)cc2)cc1OC (stereo unspecified)	102% (inactive)

System: NCI/ADR-RES ovarian
Test: as above
Conditions: 10 µM unless noted

SMILES	growth
Cc1ccc(C2=NN(c3ccc(S(N)(=O)=O)cc3)C(c3cn(-c4ccccc4)nc3-c3ccccc3)C2)cc1 (stereo unspecified)	90.6% (inactive)
CCN1C(=O)N(CC)C2C1NN=c1s/c(=C\c3cccc(F)c3)c(=O)n12 (stereo unspecified)	5.73% (active)
O=c1[nH]c(-c2cn(-c3ccc(Cl)cc3)nn2)nc2ccccc12	63.9% (inactive)
C=CCN=C1NC(=O)/C(=C/c2cc(C(C)(C)C)c(O)c(C(C)(C)C)c2)S1	70% (inactive)
O=c1[nH]c(CN2CCN(c3ccccc3F)CC2)nc2sc3c(c12)CCC3	111% (inactive)
COc1ncc(-c2ccc3ncnc(Nc4cccc(Cl)c4)c3c2)cc1NS(=O)(=O)C1CC1	40.8% (inactive)
Nc1nc(Cl)c2c(ncn2Cc2ccc(CCl)cc2)n1	98.4% (inactive)
O=S(=O)(NCCCNc1cc(-c2cn(-c3ccccc3)nc2-c2cccc(O)c2)ccn1)c1cccc2ccccc12	39.9% (inactive)
CC1CCN(C(=O)CSc2nc3sc4c(c3c(=O)[nH]2)CCCC4)CC1	109% (inactive)
Cc1cc(Nc2nc(C(=O)Nc3ccccc3)nc3ccccc23)n[nH]1	44.2% (inactive)
O=[N+]([O-])c1cc(S(=O)(=O)OCC2CO2)ccc1Cl (stereo unspecified)	108% (inactive)
N#CC1=C(N)n2nc(-c3ccncc3)nc2NC1c1cccc2ccccc12 (stereo unspecified)	91.9% (inactive)
O=C1NC(Cc2c[nH]c3ccccc23)C(=O)N1Cc1ccc(Cl)cc1 (stereo unspecified)	106% (inactive)
CSc1ccccc1C#C/C=C\C#Cc1ccccc1N1CCCC1=O	41.5% (inactive)
CC(C)CCN(CCCNc1c2c(nc3ccccc13)CCCC2)CCC(C)C	87.8% (inactive)
O=C(CC(O)c1ccncc1)c1ccccc1 (stereo unspecified)	65.2% (inactive)
Nc1c(C(=O)Nc2cccc([N+](=O)[O-])c2)sc2nc3c(cc12)C(O)CCC3 (stereo unspecified)	47.8% (inactive)
CCN(CC)CCSc1c2ccc(Cl)cc2nc2ccc(OC)cc12	105% (inactive)
CNC(=O)Cc1nc(-c2cccc(NS(=O)(=O)c3c(F)cccc3F)c2F)c(-c2ccnc(Nc3ccccc3)n2)s1	104% (inactive)

SMILES	growth
CC(=O)Nc1ccc(S(=O)(=O)N2C(=O)CCC2C(=O)Nc2ccccc2)cc1 (stereo unspecified)	41.5% (inactive)
Nc1cccc2c1CN(C1CCC(=O)NC1=O)C2=O (stereo unspecified)	104% (inactive)
C=CC(=O)N[C@H](/C=C/C(=O)OCC)Cc1ccc(-c2cc(Cl)cc(Cl)c2)cc1	81.8% (inactive)
CCOC(=O)CC(C#N)(CC(=O)OCC)C(=O)OCC	106% (inactive)
CCN(CC)CCCNc1nc(C)cc(Nc2ccc3nc(C)cc(N)c3c2)n1	101% (inactive)
O=c1cc(C2NCCc3c2[nH]c2ccccc32)c2c(ccc3ccccc32)o1 (stereo unspecified)	78.7% (inactive)
Nc1nc(N)c2nc(CNc3ccc(C(=O)CC(CCC(=O)O)C(=O)O)cc3)cnc2n1 (stereo unspecified)	25.6% (inactive)
O=C1Nc2cc(Cl)ccc2/C1=C/c1ccc(N2CCOCC2)s1	99.8% (inactive)
O=S(=O)(NCCCNc1nccc(-c2c(-c3ccccc3)nc3sccn23)n1)c1ccc(F)cc1	22.4% (inactive)
O=Nc1c(-c2c(O)[nH]c3ccc([N+](=O)[O-])cc23)[nH]c2ccc(O)cc12	42% (inactive)
CC/C=C\C[C@H](O)C/C=C1/C(=O)C(Cl)=C[C@@H]1C/C=C\CCCC(=O)OC	14% (inactive)
CCOC(=O)CC/C(C)=N\Nc1ccc([N+](=O)[O-])cc1	80.3% (inactive)
CC(C)N(Cc1ccc(CN(C(=O)CCl)C(C)C)cc1)C(=O)CCl	4.6% (active)
COc1cc(CCn2nnc3c(NCCCCO)ncnc32)cc(OC)c1	104% (inactive)
CCN1C(=O)N(CC)C2Nn3c(s/c(=C\c4cccc(F)c4)c3=O)=NC21 (stereo unspecified)	30.6% (inactive)
O=C1c2ccccc2C(=O)c2c1oc1oc3c(c(=O)c21)c(=O)n(-c1ccccc1)c1ccccc31	90.3% (inactive)
Cc1c(C2=NNC(c3ccc4c(c3)OCO4)C2)[n+]([O-])c2ccccc2[n+]1[O-] (stereo unspecified)	95.4% (inactive)
c1ccc(CCn2nnc3c(Nc4ccc(N5CCOCC5)cc4)ncnc32)cc1	78.8% (inactive)
COc1ccc(C2SCC(=O)N2NC(=O)c2ccc(NC(=O)c3ccccn3)cc2)cc1OC (stereo unspecified)	105% (inactive)
